# Results reported in PubChem BioAssay AID1159580 (chemical genetic matrix, 2015).
# Among all 5,500 compounds or so, about 2,000 (36%) were called active. Inconclusive results (about 18%) are left out. The list shows a part of the results. Unmarked numbers belong to inactive results. Cut-off read from the data, not from the text of the source: active = normalized growth mostly below about 0.91 (no sharp cut-off); inconclusive = no clear call, values can overlap the other calls; inactive = mostly above about 0.92.
# Assay: chemical genetic growth profiling, strain panel (AID 1159580);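 note: tested at 20 µM; growth read once vehicle control cultures reached saturation at 30 °C; 1 = growth at the plate median or of vehicle wells; lower values mean less growth of the strain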
# Conditions: S. cerevisiae deletion strains, growth OD
smiles,measurement,setting,value
CC1(C)C(C(Cl)Cl)C2(Cl)C(Cl)C(Cl)C1(Cl)C2(Cl)Cl (centres undefined),normalized growth,"locus YAL013W, strain DEP1, hits give low values",0.984
same,normalized growth,"locus YAL021C, strain ccr4, hits give low values",1.07
same,normalized growth,"locus YAL026C, strain drs2, hits give low values",0.996
same,normalized growth,"locus YAL030W, strain snc1, hits give low values",0.984
same,normalized growth,"locus YBL061C, strain skt5, hits give low values",0.983
same,normalized growth,"locus YBR009C, strain hhf1, hits give low values",0.976
same,normalized growth,"locus YBR021W, strain FUR4, hits give low values",0.996
same,normalized growth,"locus YBR023C, strain chs3, hits give low values",0.978
same,normalized growth,"locus YBR171W, strain sec66, hits give low values",0.978
same,normalized growth,"locus YBR229C, strain ROT2, hits give low values",0.987
same,normalized growth,"locus YBR231C, strain swc5, hits give low values",0.979
same,normalized growth,"locus YBR279W, strain paf1, hits give low values",0.992
same,normalized growth,"locus YCL011C, strain gbp2, hits give low values",0.993
same,normalized growth,"locus YCL016C, strain dcc1, hits give low values",0.979
same,normalized growth,"locus YCL029C, strain bik1, hits give low values",0.972
same,normalized growth,"locus YCL061C, strain MRC1, hits give low values",0.981
same,normalized growth,"locus YCL069W, strain vba3, hits give low values",0.993
same,normalized growth,"locus YCR088W, strain abp1, hits give low values",0.989
same,normalized growth,"locus YDL005C, strain med2, hits give low values",0.981
same,normalized growth,"locus YDL035C, strain GPR1, hits give low values",0.972
same,normalized growth,"locus YDL040C, strain nat1, hits give low values",0.984
same,normalized growth,"locus YDL074C, strain BRE1, hits give low values",1.02
same,normalized growth,"locus YDL101C, strain DUN1, hits give low values",0.991
same,normalized growth,"locus YDL134C, strain PPH21, hits give low values",0.986
same,normalized growth,"locus YDL185W, strain tfp1, hits give low values",0.989
same,normalized growth,"locus YDL192W, strain arf1, hits give low values",0.978
same,normalized growth,"locus YDR001C, strain nth1, hits give low values",0.992
same,normalized growth,"locus YDR069C, strain doa4, hits give low values",0.967
same,normalized growth,"locus YDR101C, strain arx1, hits give low values",0.99
same,normalized growth,"locus YDR137W, strain rgp1, hits give low values",0.839 (active)
same,normalized growth,"locus YDR150W, strain NUM1, hits give low values",0.999
same,normalized growth,"locus YDR159W, strain sac3, hits give low values",0.892
same,normalized growth,"locus YDR162C, strain NBP2, hits give low values",0.988
same,normalized growth,"locus YDR195W, strain ref2",0.997
same,normalized growth,"locus YDR297W, strain sur2, hits give low values",0.977
same,normalized growth,"locus YDR318W, strain mcm21, hits give low values",0.971
same,normalized growth,"locus YDR334W, strain swr1, hits give low values",0.997
same,normalized growth,"locus YDR335W, strain msn5, hits give low values",0.993
same,normalized growth,"locus YDR388W, hits give low values",0.959
same,normalized growth,"locus YDR392W, strain spt3, hits give low values",0.836
same,normalized growth,"locus YDR502C, strain sam2, hits give low values",0.974
same,normalized growth,"locus YEL003W, strain gim4, hits give low values",0.984
same,normalized growth,"locus YEL037C, strain rad23, hits give low values",0.995
same,normalized growth,"locus YEL061C, strain CIN8 (second series), hits give low values",0.995
same,normalized growth,"locus YEL061C, strain CIN8, hits give low values",0.994
same,normalized growth,"locus YER015W, strain faa2, hits give low values",0.979
same,normalized growth,"locus YER016W, strain bim1, hits give low values",0.984
same,normalized growth,"locus YER110C, hits give low values",0.981
same,normalized growth,"locus YER111C, strain swi4, hits give low values",1
same,normalized growth,"locus YER155C, strain BEM2 (second series), hits give low values",0.965
same,normalized growth,"locus YER155C, strain BEM2, hits give low values",0.983
same,normalized growth,"locus YER167W, strain BCK2, hits give low values",0.968
same,normalized growth,"locus YFR010W, strain ubp6, hits give low values",1
same,normalized growth,"locus YGL078C, strain dbp3, hits give low values",0.975
same,normalized growth,"locus YGL086W, strain mad1, hits give low values",0.981
same,normalized growth,"locus YGL167C, strain pmr1, hits give low values",0.973
same,normalized growth,"locus YGL173C, strain kem1, hits give low values",0.972
same,normalized growth,"locus YGL227W, strain vid30, hits give low values",0.99
same,normalized growth,"locus YGL240W, strain doc1, hits give low values",0.963
same,normalized growth,"locus YGL248W, strain PDE1, hits give low values",0.991
same,normalized growth,"locus YGL253W, strain hxk2, hits give low values",0.989
same,normalized growth,"locus YGR078C, strain PAC10, hits give low values",0.989
same,normalized growth,"locus YGR135W, strain pre9, hits give low values",0.971
same,normalized growth,"locus YGR229C, strain SMI1, hits give low values",0.962
same,normalized growth,"locus YGR252W, strain gcn5, hits give low values",0.962
same,normalized growth,"locus YHR013C, strain ard1, hits give low values",0.798 (active)
same,normalized growth,"locus YHR027C, strain rpn1, hits give low values",0.977
same,normalized growth,"locus YHR030C, strain SLT2, hits give low values",0.965
same,normalized growth,"locus YHR079C, strain IRE1 (second series), hits give low values",0.965
same,normalized growth,"locus YHR094C, strain hxt1, hits give low values",0.974
same,normalized growth,"locus YHR129C, strain ARP1, hits give low values",0.996
same,normalized growth,"locus YHR142W, strain chs7, hits give low values",0.992
same,normalized growth,"locus YHR200W, strain rpn10, hits give low values",0.977
same,normalized growth,"locus YIL066C, strain RNR3, hits give low values",0.955
same,normalized growth,"locus YIL073C, strain SPO22, hits give low values",0.883
same,normalized growth,"locus YIL125W, strain kgd1, hits give low values",0.979
same,normalized growth,"locus YIR030C, strain dcg1, hits give low values",0.972
same,normalized growth,"locus YJL092W, strain hpr5, hits give low values",0.986
same,normalized growth,"locus YJL095W, strain BCK1 (second series), hits give low values",0.983
same,normalized growth,"locus YJL095W, strain BCK1, hits give low values",0.991
same,normalized growth,"locus YJL115W, strain asf1, hits give low values",0.99
same,normalized growth,"locus YJL129C, strain trk1, hits give low values",0.841 (active)
same,normalized growth,"locus YJL134W, strain LCB3, hits give low values",0.986
same,normalized growth,"locus YJL154C, strain vps35, hits give low values",0.993
same,normalized growth,"locus YJL164C, strain tpk1, hits give low values",0.975
same,normalized growth,"locus YJL166W, strain qcr8, hits give low values",0.904
same,normalized growth,"locus YJL168C, strain set2, hits give low values",0.978
same,normalized growth,"locus YJL187C, strain SWE1 (second series), hits give low values",0.983
same,normalized growth,"locus YJL187C, strain SWE1, hits give low values",0.988
